Assay results as given in PubChem BioAssay (NCI).
About 83,000 compounds went through this panel and 20% of them were active in at least one assay; those are over-represented in the sample as a whole.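 Interpretation: 100, growth as untreated; towards 0, rising growth inhibition; 0, no net growth; 0 to -100, cell death. Compounds scoring below 10 were considered active.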 Values without a mark were called inactive. Calls of active or inactive are those of the source.

How the values were obtained:
Assay in all cases: NCI-60 one-dose screen, 48 h (100 = growth as untreated, 0 = no growth, -100 = all killed)
Settings in all cases: 10 µM unless noted
NCI-H23 lung = tested on: NCI-H23 lung
NCI-H226 lung = tested on: NCI-H226 lung
NCI-H322M lung = tested on: NCI-H322M lung
HOP-62 NSCLC = tested on: HOP-62 NSCLC
NCI-H460 lung = tested on: NCI-H460 lung
HOP-92 NSCLC = tested on: HOP-92 NSCLC
NCI-H522 lung = tested on: NCI-H522 lung
A549/ATCC NSCLC = tested on: A549/ATCC NSCLC
786-0 renal = tested on: 786-0 renal
COLO 205 colon = tested on: COLO 205 colon
DU-145 prostate = tested on: DU-145 prostate
K-562 leukemia = tested on: K-562 leukemia
MALME-3M melanoma = tested on: MALME-3M melanoma
MDA-MB-231 breast = tested on: MDA-MB-231 breast
SF-268 CNS = tested on: SF-268 CNS
SF-539 CNS = tested on: SF-539 CNS
UACC-257 melanoma = tested on: UACC-257 melanoma
M14 melanoma = tested on: M14 melanoma
RXF 393 renal = tested on: RXF 393 renal
SF-295 CNS = tested on: SF-295 CNS

CCC[CH2][Sn]1([CH2]CCC)[O]C2C(CO)OC(n3ccc(N)nc3=O)C2[O]1 (stereo not drawn)
growth (NCI-H23 lung): -42.1% (active) | growth (NCI-H226 lung): -93.9% (active) | growth (NCI-H322M lung): 33.3% | growth (HOP-62 NSCLC): 22.7% | growth (NCI-H460 lung): 12.1% | growth (HOP-92 NSCLC): -56.3% (active) | growth (NCI-H522 lung): -78.9% (active) | growth (A549/ATCC NSCLC): 68.1% | growth (786-0 renal): -89.9% (active) | growth (COLO 205 colon): -79.4% (active) | growth (DU-145 prostate): 2.15% (active) | growth (K-562 leukemia): -17.7% (active) | growth (MALME-3M melanoma): -71.7% (active) | growth (MDA-MB-231 breast): -68.8% (active) | growth (SF-268 CNS): -89.2% (active) | growth (SF-539 CNS): -64.2% (active) | growth (UACC-257 melanoma): -87.3% (active) | growth (M14 melanoma): -47.2% (active)

Cc1cccc2c(N)c3ccccc3nc12
growth (NCI-H23 lung): -39.6% (active) | growth (NCI-H226 lung): -9.22% (active) | growth (NCI-H322M lung): -2.56% (active) | growth (HOP-62 NSCLC): -7.52% (active) | growth (NCI-H460 lung): -17.4% (active) | growth (HOP-92 NSCLC): -20.4% (active) | growth (NCI-H522 lung): -36% (active) | growth (A549/ATCC NSCLC): -68.6% (active) | growth (786-0 renal): -9.45% (active) | growth (COLO 205 colon): -48.2% (active) | growth (DU-145 prostate): 6.74% (active) | growth (K-562 leukemia): 6.25% (active) | growth (MALME-3M melanoma): -37.2% (active) | growth (MDA-MB-231 breast): -24.2% (active) | growth (RXF 393 renal): -48.2% (active) | growth (SF-268 CNS): -1.12% (active) | growth (SF-295 CNS): 5.09% (active) | growth (UACC-257 melanoma): -22.2% (active) | growth (M14 melanoma): -55% (active)

O=C(c1ccccc1)C(Br)[N+](=O)[O-] (stereo not drawn)
growth (NCI-H23 lung): 99.8% | growth (NCI-H226 lung): 101% | growth (NCI-H322M lung): 101% | growth (HOP-62 NSCLC): 73.6% | growth (NCI-H460 lung): 101% | growth (HOP-92 NSCLC): 103% | growth (NCI-H522 lung): 64.4% | growth (A549/ATCC NSCLC): 69.6% | growth (786-0 renal): 106% | growth (COLO 205 colon): 86.8% | growth (DU-145 prostate): 105% | growth (K-562 leukemia): 25.8% | growth (MALME-3M melanoma): 54.4% | growth (MDA-MB-231 breast): 93.2% | growth (RXF 393 renal): 117% | growth (SF-268 CNS): 102% | growth (SF-295 CNS): 101% | growth (UACC-257 melanoma): 79% | growth (M14 melanoma): 84.3%

CCCCN(CCCC)CCCCCCCCCCO
growth (NCI-H23 lung): 97% | growth (NCI-H226 lung): 105% | growth (NCI-H322M lung): 95.1% | growth (HOP-62 NSCLC): 104% | growth (NCI-H460 lung): 110% | growth (HOP-92 NSCLC): 129% | growth (NCI-H522 lung): 75.9% | growth (A549/ATCC NSCLC): 115% | growth (786-0 renal): 92.1% | growth (COLO 205 colon): 106% | growth (DU-145 prostate): 111% | growth (K-562 leukemia): 93.9% | growth (MDA-MB-231 breast): 120% | growth (RXF 393 renal): 106% | growth (SF-268 CNS): 109% | growth (SF-539 CNS): 105% | growth (UACC-257 melanoma): 106% | growth (M14 melanoma): 93%

OCCOSCCO
growth (NCI-H23 lung): 107% | growth (NCI-H226 lung): 102% | growth (NCI-H322M lung): 119% | growth (HOP-62 NSCLC): 104% | growth (NCI-H460 lung): 111% | growth (HOP-92 NSCLC): 124% | growth (NCI-H522 lung): 96.1% | growth (A549/ATCC NSCLC): 111% | growth (786-0 renal): 100% | growth (COLO 205 colon): 119% | growth (DU-145 prostate): 122% | growth (K-562 leukemia): 102% | growth (MDA-MB-231 breast): 121% | growth (RXF 393 renal): 100% | growth (SF-268 CNS): 119% | growth (SF-539 CNS): 100% | growth (UACC-257 melanoma): 102% | growth (M14 melanoma): 100%

CC1CC(C)(C)OB(OC(C)CC(C)(C)OB2OC(C)CC(C)(C)O2)O1 (stereo not drawn)
growth (NCI-H23 lung): 93% | growth (NCI-H226 lung): 107% | growth (NCI-H322M lung): 102% | growth (HOP-62 NSCLC): 91.6% | growth (NCI-H460 lung): 111% | growth (HOP-92 NSCLC): 101% | growth (NCI-H522 lung): 81.6% | growth (A549/ATCC NSCLC): 93.8% | growth (786-0 renal): 98.4% | growth (COLO 205 colon): 93.8% | growth (DU-145 prostate): 102% | growth (K-562 leukemia): 96.1% | growth (MALME-3M melanoma): 111% | growth (RXF 393 renal): 116% | growth (SF-268 CNS): 102% | growth (SF-295 CNS): 105% | growth (SF-539 CNS): 104% | growth (UACC-257 melanoma): 94.8% | growth (M14 melanoma): -55.3% (active)

COc1cc([C@@H]2c3cc4c(cc3[C@H](OC3OC5COC(c6ccccc6)OC5C(O)C3O)[C@H]3COC(=O)[C@H]23)OCO4)cc(OC)c1OC (stereo partly drawn)
growth (NCI-H23 lung): 22.4% | growth (NCI-H226 lung): 75.9% | growth (NCI-H322M lung): 44.2% | growth (HOP-62 NSCLC): 29.6% | growth (NCI-H460 lung): 20.8% | growth (HOP-92 NSCLC): 37.7% | growth (NCI-H522 lung): 17.5% | growth (A549/ATCC NSCLC): 64.8% | growth (786-0 renal): 64% | growth (COLO 205 colon): -77.6% (active) | growth (DU-145 prostate): 57% | growth (K-562 leukemia): 15.9% | growth (MDA-MB-231 breast): 66.3% | growth (RXF 393 renal): 65.7% | growth (SF-268 CNS): 29.3% | growth (SF-295 CNS): 35.8% | growth (SF-539 CNS): 19.4% | growth (UACC-257 melanoma): 57.5% | growth (M14 melanoma): 33.2%

O=C(/C(Cl)=N/O)c1ccc(-c2ccccc2)cc1
growth (NCI-H23 lung): 93.4% | growth (NCI-H226 lung): 88.7% | growth (NCI-H322M lung): 94.3% | growth (HOP-62 NSCLC): 96.4% | growth (NCI-H460 lung): 107% | growth (HOP-92 NSCLC): 82.1% | growth (NCI-H522 lung): 30.7% | growth (A549/ATCC NSCLC): 107% | growth (786-0 renal): -80.7% (active) | growth (COLO 205 colon): 85.5% | growth (DU-145 prostate): 109% | growth (K-562 leukemia): 63.8% | growth (MALME-3M melanoma): 24.8% | growth (RXF 393 renal): 95.4% | growth (SF-268 CNS): 101% | growth (SF-295 CNS): 104% | growth (SF-539 CNS): 96.4% | growth (UACC-257 melanoma): 99.7% | growth (M14 melanoma): 96.7%

O=C(Cc1nc2cc(Cl)c(Cl)cc2nc1CC(=O)c1cccnc1)c1cccnc1
growth (NCI-H23 lung): 88.1% | growth (NCI-H226 lung): 77.2% | growth (NCI-H322M lung): 78.4% | growth (HOP-62 NSCLC): 86.3% | growth (NCI-H460 lung): 82.6% | growth (HOP-92 NSCLC): 78% | growth (NCI-H522 lung): 58.8% | growth (A549/ATCC NSCLC): 93.5% | growth (786-0 renal): 58.7% | growth (COLO 205 colon): 89.8% | growth (DU-145 prostate): 93.5% | growth (K-562 leukemia): 49.6% | growth (MALME-3M melanoma): 65.5% | growth (RXF 393 renal): 87.9% | growth (SF-268 CNS): 82.2% | growth (SF-295 CNS): 94.1% | growth (SF-539 CNS): 78.7% | growth (UACC-257 melanoma): 95.7% | growth (M14 melanoma): 76.5%

O=C(c1ccc(O)c(Br)c1)c1ccc(O)c(Br)c1
growth (NCI-H23 lung): 103% | growth (NCI-H226 lung): 109% | growth (NCI-H322M lung): 113% | growth (HOP-62 NSCLC): 102% | growth (NCI-H460 lung): 111% | growth (HOP-92 NSCLC): 101% | growth (NCI-H522 lung): 115% | growth (A549/ATCC NSCLC): 109% | growth (786-0 renal): 107% | growth (COLO 205 colon): 112% | growth (DU-145 prostate): 87% | growth (MALME-3M melanoma): 106% | growth (MDA-MB-231 breast): 101% | growth (RXF 393 renal): 107% | growth (SF-268 CNS): 90.6% | growth (SF-295 CNS): 118% | growth (SF-539 CNS): 90.1% | growth (UACC-257 melanoma): 110%

CCCCCCCCCCCCSC(=N)N
growth (NCI-H23 lung): 87.4% | growth (NCI-H226 lung): 107% | growth (NCI-H322M lung): 68.7% | growth (HOP-62 NSCLC): 58.3% | growth (NCI-H460 lung): -28% (active) | growth (HOP-92 NSCLC): -22.4% (active) | growth (NCI-H522 lung): 88.5% | growth (A549/ATCC NSCLC): 40.9% | growth (786-0 renal): -37.7% (active) | growth (COLO 205 colon): -95.1% (active) | growth (DU-145 prostate): 42.8% | growth (K-562 leukemia): -40.8% (active) | growth (MDA-MB-231 breast): -30.1% (active) | growth (RXF 393 renal): 21.5% | growth (SF-268 CNS): 67.8% | growth (SF-539 CNS): 74.9% | growth (UACC-257 melanoma): 14% | growth (M14 melanoma): -5.2% (active)

COc1ccc2nc3cc(Cl)ccc3c(NCCCCCN3CCCCC3)c2c1
growth (NCI-H23 lung): -49.1% (active) | growth (NCI-H226 lung): -39.8% (active) | growth (NCI-H322M lung): -34% (active) | growth (HOP-62 NSCLC): -31.6% (active) | growth (NCI-H460 lung): -62.9% (active) | growth (HOP-92 NSCLC): -56.4% (active) | growth (NCI-H522 lung): -71.6% (active) | growth (A549/ATCC NSCLC): -33.1% (active) | growth (786-0 renal): -73.4% (active) | growth (COLO 205 colon): -89.4% (active) | growth (DU-145 prostate): -3.46% (active) | growth (K-562 leukemia): -13.9% (active) | growth (MALME-3M melanoma): -84.7% (active) | growth (RXF 393 renal): -72.1% (active) | growth (SF-268 CNS): -36.4% (active) | growth (SF-295 CNS): 43.2% | growth (SF-539 CNS): -89.7% (active) | growth (UACC-257 melanoma): -74.8% (active) | growth (M14 melanoma): -81.9% (active)
